Data: PubChem BioAssay (EPA / NIEHS)
Inconclusive results are not listed. The source made the active and inactive calls. How the source made its calls, unless noted: active means hit-call score of the fitted dose curve at least 0.9, where 1 is the maximum; inconclusive means response in the unintended direction; inactive means score below 0.9.

What was measured:
[1] = ATG_TGFb_CIS: Attagene CIS-FACTORIAL HepG2 Assay for human Transforming Growth Factor (TGF) (AID 2282967; active means hit-call score of the fitted dose curve at least 0.9, where 1 is the maximum; inactive means score below 0.9); conditions: HepG2 Attagene CIS TGFb reporter, mRNA transcription; actives raise or lower the signal
In short: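 HepG2 cells transiently transfected with cis-promoter-driven multiplexed reporter units; 24 h compound exposure. Reporter mRNA measured by RT-PCR, 6-FAM labeling, HpaI digestion and capillary electrophoresis; bidirectional fit versus DMSO baseline.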

[2] = ATG_VDRE_CIS: Attagene CIS-FACTORIAL HepG2 Assay for human Vitamin D Receptor Element (VDRE) (AID 2282968; active means hit-call score of the fitted dose curve at least 0.9, where 1 is the maximum; inactive means score below 0.9); conditions: HepG2 VDRE cis-reporter transcription, actives raise or lower the signal
In short: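 Measures endogenous factor activity through cis-element-driven reporter transcripts in transiently transfected HepG2. Cells are treated 24 h; reporter mRNA is quantified by RT-PCR and capillary electrophoresis; fitting is bidirectional.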

[3] = target: Nuclear receptor subfamily 1 group I member 3 (Homo sapiens) (UniProt Q14994); assay: ATG_CAR_TRANS: Attagene TRANS-FACTORIAL HepG2 Assay for human Constitutive Androstane Receptor (CAR) (AID 2282969); conditions: HepG2 Attagene TRANS-FACTORIAL CAR reporter;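 further: activators raise reporter mRNA above DMSO so AC50 marks induction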
In short: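 Signal is reporter mRNA induction relative to DMSO, measured 24 h after dosing by RT-PCR with fluorescent primer extension and capillary electrophoresis. Human HepG2 liver cells carried transiently transfected chimeric NR-Gal4/GAL4-UAS reporter constructs.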

[4] = target: Steroid hormone receptor ERR1 (Homo sapiens) (UniProt P11474); assay: ATG_ERRa_TRANS: Attagene TRANS-FACTORIAL HepG2 Assay for human Estrogen-Related Receptor alpha (ERRa) (AID 2282971); conditions: HepG2 Attagene TRANS reporter, ERRa transactivation
In short: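 Reporter transcript induction was quantified by RT-PCR and capillary electrophoresis of FAM-labelled, HpaI-cut products after 24 h treatment of HepG2 cells carrying transiently transfected GAL4-UAS reporter units and an exogenous ERRa-Gal4 fusion; activity scored as increase over DMSO.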

[5] = target: X-box-binding protein 1 (Homo sapiens) (UniProt P17861); assay: ATG_Xbp1_CIS: Attagene CIS-FACTORIAL HepG2 Assay for human X-box Binding Protein 1 (XBP1) (AID 2282972; active means hit-call score of the fitted dose curve at least 0.9, where 1 is the maximum; inactive means score below 0.9); conditions: HepG2 XBP1 cis-element reporter, Attagene multiplex; actives raise or lower the signal
In short: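 Read-out: fluorescent reporter mRNA fragments resolved by capillary electrophoresis after RT-PCR. Human HepG2 liver cells carried transfected cis-promoter reporter units and were exposed to chemicals for 24 hours. Gain or loss of signal fitted relative to DMSO baseline.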

[6] = ATG_GAL4_TRANS: Attagene TRANS-FACTORIAL HepG2 Assay for GAL4 (Internal Marker) (AID 2282976); conditions: HepG2 Attagene TRANS GAL4 internal marker reporter
In short: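 First, HepG2 cells were transfected with reporter units under GAL4-UAS control. Next, they were treated with chemical for 24 h. Finally, RNA was reverse-transcribed, PCR-amplified, FAM-labelled and resolved by capillary electrophoresis, with induction scored against DMSO.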

[7] = target: Oxysterols receptor LXR-alpha (Homo sapiens) (UniProt Q13133); assay: ATG_LXRa_TRANS: Attagene TRANS-FACTORIAL HepG2 Assay for human Liver X Receptor alpha (LXRa) (AID 2282980); conditions: HepG2 Attagene TRANS reporter, LXRa transactivation
In short: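 Transfect HepG2 with GAL4-UAS multiplex reporter constructs (TRANS format, chimeric receptor-GAL4); treat 24 h; extract RNA, reverse-transcribe, PCR-amplify, FAM-label, HpaI-digest; resolve fragments by capillary electrophoresis. Upward response vs DMSO.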

[8] = target: Oxysterols receptor LXR-beta (Homo sapiens) (UniProt P55055); assay: ATG_LXRb_TRANS: Attagene TRANS-FACTORIAL HepG2 Assay for human Liver X Receptor beta (LXRb) (AID 2282981); conditions: HepG2 Attagene TRANS GAL4-LXRb reporter, mRNA
In short: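 After 24 h of chemical treatment, transfected HepG2 cells yield total RNA; reporter cDNA is PCR-amplified, FAM-labelled, HpaI-cut and run on capillary electrophoresis. Signal reflects chimeric LXRb-Gal4 activity on GAL4-UAS reporters.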

[9] = ATG_M_06_TRANS: Attagene TRANS-FACTORIAL HepG2 Assay for M06 Transcription Factor (Internal Marker) (AID 2282983); conditions: HepG2 Attagene TRANS M06 internal marker reporter;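 further: reporter transcript level by RT-PCR then capillary electrophoresis fluorescence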
In short: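 Background control endpoint: reporter mRNA from transiently transfected HepG2 after 24 h dosing, detected by RT-PCR with capillary electrophoresis fluorescence. Analysed for gain versus DMSO.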

[10] = target: Transcriptional activator Myb (Homo sapiens) (UniProt P10242); assay: ATG_Myb_CIS: Attagene CIS-FACTORIAL HepG2 Assay for human Myeloblastosis (Myb) Proto-Oncogene Transcription Factor (AID 2282986; active means hit-call score of the fitted dose curve at least 0.9, where 1 is the maximum; inactive means score below 0.9); conditions: HepG2 Attagene CIS-FACTORIAL Myb reporter transcription; actives raise or lower the signal
In short: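 Transiently transfected HepG2 cells carrying a multiplexed cis-promoter reporter set report endogenous Myb activity after 24 h compound exposure. Reporter mRNA is read by RT-PCR with capillary electrophoresis of fluorescent products, fitted bidirectionally against DMSO.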

[11] = target: Nuclear respiratory factor 1 (Homo sapiens) (UniProt Q16656); assay: ATG_NRF1_CIS: Attagene CIS-FACTORIAL HepG2 Assay for human Nuclear Respiratory Factor 1 (NRF1) Orphan Gene (AID 2282987; active means hit-call score of the fitted dose curve at least 0.9, where 1 is the maximum; inactive means score below 0.9); conditions: HepG2 NRF1 cis-element reporter, Attagene multiplex; actives raise or lower the signal
In short: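 HepG2 cells transiently transfected with multiple cis-regulated reporter units, exposed 24 h. Reporter mRNAs measured by RT-PCR, fluorescent labelling, HpaI digestion and capillary electrophoresis; bidirectional fitting against DMSO.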

[12] = target: Hepatocyte nuclear factor 4-alpha (Homo sapiens) (UniProt P41235); assay: ATG_HNF4a_TRANS: Attagene TRANS-FACTORIAL HepG2 Assay for human Hepatocyte Nuclear Factor 4 alpha (HNF4a) (AID 2282982); conditions: HepG2 HNF4a transactivation reporter, mRNA readout
In short: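 Multiplexed reporter assay: transfected HepG2, 24 h exposure, total RNA → oligo(dT) RT → PCR → 6-FAM extension → HpaI digest → CE fluorescence. DMSO = negative control.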

[13] = ATG_M_19_TRANS: Attagene TRANS-FACTORIAL HepG2 Assay for M19 Transcription Factor (Internal Marker) (AID 2282974); conditions: HepG2 Attagene TRANS-FACTORIAL M19 internal marker reporter
In short: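 HepG2 transiently transfected with GAL4-UAS multiplex reporter constructs, exposed 24 h; reporter RNA quantified by RT-PCR, 6-FAM labeling, HpaI digestion and capillary electrophoresis; internal background marker fitted upward versus DMSO.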

[14] = target: Glucocorticoid receptor (Homo sapiens) (UniProt P04150); assay: ATG_GR_TRANS: Attagene TRANS-FACTORIAL HepG2 Assay for human Glucocorticoid Receptor (GR) (AID 2282978); conditions: HepG2 Attagene TRANS GR reporter, mRNA transcription;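 further: activators score as hits since higher reporter transcript over DMSO is fitted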
In short: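 HepG2 cells transiently transfected with GAL4-UAS reporter units and exogenous GR-Gal4 chimera, dosed 24 h. Reporter mRNA by RT-PCR, FAM labeling, HpaI digest and capillary electrophoresis; gain-of-signal fit versus DMSO.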

[15] = target: Bile acid receptor (Homo sapiens) (UniProt Q96RI1); assay: ATG_FXR_TRANS: Attagene TRANS-FACTORIAL HepG2 Assay for Farnesoid X Receptor (FXR) (AID 2282979); conditions: HepG2 Attagene TRANS FXR-GAL4 reporter transcription;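 further: hits raise reporter mRNA above DMSO so AC50 marks FXR activation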
In short: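 Transient transfection of HepG2 with multiplexed GAL4-UAS reporter units; exogenous FXR-GAL4 chimera. Dose 24 h → TriZol RNA → oligo(dT) RT → PCR, 6-FAM primer extension, HpaI cut → CE. Gain vs DMSO.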

[16] = ATG_M_32_TRANS: Attagene TRANS-FACTORIAL HepG2 Assay for M32 Transcription Factor (Internal Marker) (AID 2282984); conditions: HepG2 Attagene TRANS M32 internal marker reporter;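 further: transcript level of a background control reporter unit measured by RT-PCR and capillary electrophoresis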
In short: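 Cell-based TRANS-format assay in HepG2: exogenous chimeric GAL4 reporter units transiently expressed, compounds applied 24 h. Reporter mRNA detected by RT-PCR plus capillary electrophoresis; this readout is an internal background marker.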

[17] = target: Nuclear receptor subfamily 4 group A member 2 (Homo sapiens) (UniProt P43354); assay: ATG_NURR1_TRANS: Attagene TRANS-FACTORIAL HepG2 Assay for human Nuclear Receptor Related Protein 1 (NURR1) (AID 2282985); conditions: HepG2 Attagene TRANS reporter, mRNA readout
In short: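 Measures transcriptional activation by an exogenous NR-Gal4 chimera in transfected HepG2 liver cells. After 24 h, reporter RNA is reverse-transcribed, amplified and resolved by capillary electrophoresis; DMSO defines baseline.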

[18] = target: Estrogen-related receptor gamma (Homo sapiens) (UniProt P62508); assay: ATG_ERRg_TRANS: Attagene TRANS-FACTORIAL HepG2 Assay for human Estrogen-Related Receptor gamma (ERRg) (AID 2282977); conditions: HepG2 Attagene TRANS reporter, ERRg transactivation;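 further: hits increase reporter signal over DMSO so potencies reflect activators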
In short: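 Exogenous NR-Gal4 chimera activity was assessed in HepG2 cells bearing transfected GAL4-UAS reporters. After 24 h dosing, total RNA underwent RT-PCR, fluorescent primer extension and HpaI digestion before capillary electrophoresis, with gain of signal scored against DMSO.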

Measured: AC50

Nuclear receptor subfamily 4 group A member 2 (Homo sapiens), sequence (P43354 whole entry, looked up, the tested form may be a part): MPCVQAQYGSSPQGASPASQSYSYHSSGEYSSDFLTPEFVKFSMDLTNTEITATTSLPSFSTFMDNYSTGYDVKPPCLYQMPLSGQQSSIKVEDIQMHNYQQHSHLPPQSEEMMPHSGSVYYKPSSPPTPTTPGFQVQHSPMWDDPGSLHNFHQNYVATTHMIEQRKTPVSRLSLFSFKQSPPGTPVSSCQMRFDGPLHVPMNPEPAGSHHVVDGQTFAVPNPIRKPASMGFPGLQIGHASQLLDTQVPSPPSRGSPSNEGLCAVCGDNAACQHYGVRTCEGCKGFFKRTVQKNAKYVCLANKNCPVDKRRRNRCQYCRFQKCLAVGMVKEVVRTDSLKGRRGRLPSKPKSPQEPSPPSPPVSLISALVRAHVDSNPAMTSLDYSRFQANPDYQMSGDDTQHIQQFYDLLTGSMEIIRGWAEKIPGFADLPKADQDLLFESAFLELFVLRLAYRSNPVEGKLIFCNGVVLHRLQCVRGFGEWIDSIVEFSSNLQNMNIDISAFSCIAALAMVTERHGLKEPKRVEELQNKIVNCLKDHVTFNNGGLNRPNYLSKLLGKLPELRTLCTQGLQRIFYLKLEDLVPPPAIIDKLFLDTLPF
Hepatocyte nuclear factor 4-alpha (Homo sapiens), sequence (P41235 whole entry, looked up): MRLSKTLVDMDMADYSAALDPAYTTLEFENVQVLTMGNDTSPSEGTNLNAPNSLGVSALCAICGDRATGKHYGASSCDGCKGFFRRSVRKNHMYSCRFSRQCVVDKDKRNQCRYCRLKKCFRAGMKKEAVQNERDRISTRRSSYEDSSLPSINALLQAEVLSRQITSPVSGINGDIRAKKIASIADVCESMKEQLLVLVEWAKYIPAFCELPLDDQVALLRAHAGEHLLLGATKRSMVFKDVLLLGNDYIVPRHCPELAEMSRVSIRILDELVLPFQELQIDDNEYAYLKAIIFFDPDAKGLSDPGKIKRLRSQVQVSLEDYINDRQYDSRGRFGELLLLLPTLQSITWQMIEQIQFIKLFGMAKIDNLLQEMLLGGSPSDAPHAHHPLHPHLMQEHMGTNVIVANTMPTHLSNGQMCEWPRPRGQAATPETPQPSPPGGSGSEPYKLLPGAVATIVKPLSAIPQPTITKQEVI
X-box-binding protein 1 (Homo sapiens), sequence (P17861 whole entry, looked up, the tested form may be a part): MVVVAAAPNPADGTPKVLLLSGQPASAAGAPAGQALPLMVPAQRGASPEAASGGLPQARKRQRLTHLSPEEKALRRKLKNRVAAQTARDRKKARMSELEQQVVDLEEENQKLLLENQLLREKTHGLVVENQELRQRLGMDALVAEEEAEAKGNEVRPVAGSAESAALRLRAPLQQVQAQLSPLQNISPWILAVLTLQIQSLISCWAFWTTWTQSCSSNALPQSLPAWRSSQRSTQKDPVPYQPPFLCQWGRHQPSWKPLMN
Nuclear respiratory factor 1 (Homo sapiens), sequence (Q16656 whole entry, looked up): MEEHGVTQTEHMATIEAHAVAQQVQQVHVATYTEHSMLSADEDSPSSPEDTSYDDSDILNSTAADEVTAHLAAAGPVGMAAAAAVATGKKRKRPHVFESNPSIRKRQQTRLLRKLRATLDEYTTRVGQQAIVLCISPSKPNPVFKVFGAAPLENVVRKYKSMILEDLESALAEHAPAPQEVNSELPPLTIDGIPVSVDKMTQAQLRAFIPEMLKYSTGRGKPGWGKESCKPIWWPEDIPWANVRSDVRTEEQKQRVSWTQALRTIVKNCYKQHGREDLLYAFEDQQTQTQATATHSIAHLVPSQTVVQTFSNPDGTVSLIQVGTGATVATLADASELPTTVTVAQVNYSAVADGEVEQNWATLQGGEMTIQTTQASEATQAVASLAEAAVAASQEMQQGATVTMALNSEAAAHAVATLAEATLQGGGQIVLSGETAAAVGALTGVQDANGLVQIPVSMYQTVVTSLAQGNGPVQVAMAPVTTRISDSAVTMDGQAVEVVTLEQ
Oxysterols receptor LXR-beta (Homo sapiens), sequence (P55055 whole entry, looked up, the tested form may be a part): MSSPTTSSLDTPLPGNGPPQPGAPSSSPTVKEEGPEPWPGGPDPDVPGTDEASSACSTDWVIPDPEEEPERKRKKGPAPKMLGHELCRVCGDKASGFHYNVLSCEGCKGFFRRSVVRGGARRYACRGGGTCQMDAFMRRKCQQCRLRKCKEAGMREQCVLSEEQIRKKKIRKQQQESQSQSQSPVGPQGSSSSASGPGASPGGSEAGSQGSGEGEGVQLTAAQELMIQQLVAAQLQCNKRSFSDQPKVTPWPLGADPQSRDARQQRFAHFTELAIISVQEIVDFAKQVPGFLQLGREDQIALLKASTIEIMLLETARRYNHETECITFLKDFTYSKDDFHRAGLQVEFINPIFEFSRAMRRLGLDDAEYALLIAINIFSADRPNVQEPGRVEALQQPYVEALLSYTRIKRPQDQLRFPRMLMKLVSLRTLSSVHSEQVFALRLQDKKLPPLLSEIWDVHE
Steroid hormone receptor ERR1 (Homo sapiens), sequence (P11474 whole entry, looked up, the tested form may be a part): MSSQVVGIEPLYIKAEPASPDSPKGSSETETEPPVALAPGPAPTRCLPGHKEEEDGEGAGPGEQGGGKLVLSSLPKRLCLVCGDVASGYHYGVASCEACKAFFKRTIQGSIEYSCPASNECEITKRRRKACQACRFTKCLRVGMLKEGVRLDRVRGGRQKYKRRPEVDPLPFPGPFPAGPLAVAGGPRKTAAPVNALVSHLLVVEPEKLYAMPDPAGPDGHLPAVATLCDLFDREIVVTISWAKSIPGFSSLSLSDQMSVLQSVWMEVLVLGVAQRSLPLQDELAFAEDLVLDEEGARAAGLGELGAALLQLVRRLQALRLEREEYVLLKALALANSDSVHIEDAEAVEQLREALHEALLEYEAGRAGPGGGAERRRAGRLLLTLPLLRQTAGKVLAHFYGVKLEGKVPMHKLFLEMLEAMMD
Transcriptional activator Myb (Homo sapiens), sequence (P10242 whole entry, looked up): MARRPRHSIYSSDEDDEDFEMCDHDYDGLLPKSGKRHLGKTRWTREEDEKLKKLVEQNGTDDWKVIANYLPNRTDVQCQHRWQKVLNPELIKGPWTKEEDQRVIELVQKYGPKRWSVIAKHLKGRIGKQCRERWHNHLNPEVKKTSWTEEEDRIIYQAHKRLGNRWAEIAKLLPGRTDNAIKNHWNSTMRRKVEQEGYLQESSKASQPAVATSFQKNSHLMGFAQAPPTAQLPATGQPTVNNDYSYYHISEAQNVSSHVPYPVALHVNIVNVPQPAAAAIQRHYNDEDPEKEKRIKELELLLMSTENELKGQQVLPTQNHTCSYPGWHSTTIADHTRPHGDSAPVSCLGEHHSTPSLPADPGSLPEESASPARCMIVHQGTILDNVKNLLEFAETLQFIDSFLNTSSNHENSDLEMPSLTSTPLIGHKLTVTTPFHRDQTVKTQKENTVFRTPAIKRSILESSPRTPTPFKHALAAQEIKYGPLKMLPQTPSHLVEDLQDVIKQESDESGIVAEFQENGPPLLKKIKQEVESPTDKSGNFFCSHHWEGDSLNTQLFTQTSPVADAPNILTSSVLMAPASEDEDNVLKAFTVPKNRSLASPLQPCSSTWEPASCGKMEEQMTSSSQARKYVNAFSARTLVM
Nuclear receptor subfamily 1 group I member 3 (Homo sapiens), sequence (Q14994 whole entry, looked up, the tested form may be a part): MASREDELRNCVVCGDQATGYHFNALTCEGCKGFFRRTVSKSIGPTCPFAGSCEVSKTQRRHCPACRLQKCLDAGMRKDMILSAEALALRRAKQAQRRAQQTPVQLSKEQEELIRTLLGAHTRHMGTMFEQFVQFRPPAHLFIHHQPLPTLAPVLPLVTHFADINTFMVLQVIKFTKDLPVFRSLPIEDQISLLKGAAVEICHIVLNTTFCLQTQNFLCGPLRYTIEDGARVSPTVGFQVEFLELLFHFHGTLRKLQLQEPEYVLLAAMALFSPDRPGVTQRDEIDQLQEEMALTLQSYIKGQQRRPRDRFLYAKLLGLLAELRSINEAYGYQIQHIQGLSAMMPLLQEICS
Bile acid receptor (Homo sapiens), sequence (Q96RI1 whole entry, looked up, the tested form may be a part): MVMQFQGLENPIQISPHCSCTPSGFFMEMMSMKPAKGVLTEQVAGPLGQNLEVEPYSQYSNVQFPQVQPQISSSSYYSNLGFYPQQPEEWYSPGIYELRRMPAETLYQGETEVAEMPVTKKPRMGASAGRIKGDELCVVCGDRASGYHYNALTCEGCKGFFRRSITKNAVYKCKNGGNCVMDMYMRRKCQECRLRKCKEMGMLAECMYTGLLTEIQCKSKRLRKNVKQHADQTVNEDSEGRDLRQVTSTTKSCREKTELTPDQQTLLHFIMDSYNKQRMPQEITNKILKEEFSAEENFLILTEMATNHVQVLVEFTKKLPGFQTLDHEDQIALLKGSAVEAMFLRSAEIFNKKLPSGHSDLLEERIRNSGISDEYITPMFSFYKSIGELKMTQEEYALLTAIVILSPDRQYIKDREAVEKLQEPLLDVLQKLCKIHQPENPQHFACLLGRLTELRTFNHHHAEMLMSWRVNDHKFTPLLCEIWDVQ
Oxysterols receptor LXR-alpha (Homo sapiens), sequence (Q13133 whole entry, looked up, the tested form may be a part): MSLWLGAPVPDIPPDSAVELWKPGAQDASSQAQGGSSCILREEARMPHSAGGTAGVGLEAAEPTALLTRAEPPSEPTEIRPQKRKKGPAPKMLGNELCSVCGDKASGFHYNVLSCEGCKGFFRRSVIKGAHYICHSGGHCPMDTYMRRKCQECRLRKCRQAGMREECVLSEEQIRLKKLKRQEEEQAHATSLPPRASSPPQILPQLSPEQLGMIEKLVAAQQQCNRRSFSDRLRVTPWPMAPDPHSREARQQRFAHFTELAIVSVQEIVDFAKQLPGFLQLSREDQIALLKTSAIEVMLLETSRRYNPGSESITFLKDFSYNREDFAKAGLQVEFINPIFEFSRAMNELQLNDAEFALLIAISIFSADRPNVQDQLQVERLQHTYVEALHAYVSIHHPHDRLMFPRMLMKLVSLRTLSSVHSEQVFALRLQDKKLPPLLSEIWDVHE

ON=C1CCCCC1
not listed: [12] | [13] | [14] | [15] | [16] | [17] | [18]
inactive: all other assays above

OC[C@H]1O[C@@H](Oc2ccc(O)cc2)[C@H](O)[C@@H](O)[C@@H]1O
inactive: [1] | [2] | [5] | [7] | [8] | [12] | [9] | [10] | [11]

Cc1ncc([N+](=O)[O-])n1CCO
inactive: [1] | [3] | [4] | [5] | [6] | [7] | [12] | [9] | [10] | [11]

CC(=O)O[C@H]1C[C@@H]2CC[C@@]1(C)C2(C)C
not listed: [4] | [12] | [17] | [18]
inactive: all other assays above

Oc1ccc2cc(SSc3ccc4cc(O)ccc4c3)ccc2c1
active: [2] 27.6 µM | [5] 40.2 µM
not listed: [4] | [11] | [13] | [14] | [17] | [18]
inactive: all other assays above

Cc1ccc(-c2ccccc2)cc1
inactive: [1] | [2] | [3] | [5] | [9] | [17] | [10] | [11]

CS(=O)(=O)c1ccc(Cl)cc1
not listed: [3] | [12] | [13] | [15] | [17]
inactive: all other assays above

CC(C)CCCCCCCCCCCCCCC(=O)O
active: [1] 177 µM
inactive: [5] | [14] | [7] | [9] | [16] | [17] | [10] | [11]

CCCCC(CC)C(=O)OC(C)C (stereo not given)
not listed: [3] | [4] | [12] | [14] | [15] | [18]
inactive: all other assays above

CC(=O)O[C@@H]1C[C@@H]2CC[C@@]1(C)C2(C)C
not listed: [3] | [4] | [6] | [9] | [17] | [18]
inactive: all other assays above

C1CCCCC1
not listed: [2] | [6] | [9] | [14] | [15] | [18]
inactive: all other assays above

C=C(C)C(=O)OCCOCCOCCOC(=O)C(=C)C
inactive: [1] | [2] | [5] | [13] | [6] | [14] | [7] | [16] | [10] | [11]

NCCNc1cccc2ccccc12
active: [2] 155 µM | [5] 161 µM
not listed: [1] | [4] | [6] | [13] | [15] | [18]
inactive: all other assays above

CCCCCCC(C)Nc1ccc(Nc2ccccc2)cc1 (stereo not given)
inactive: [1] | [5] | [14] | [15] | [7] | [8] | [9] | [10] | [11]
active: [2] 2.32 µM | [17] 39.5 µM
